This note sets out measurements from PubChem BioAssay (NCATS).

Several values for one entry are separate records, joined by “and”; a condition that tells them apart may be missing. Equal entries are not always repeated. Activity calls are given as the source filed them. Unless noted, the call rests on the fitted dose curve.

The target in test [1] is Estrogen receptor (Homo sapiens) (UniProt P03372). The test can be described thus: qHTS assay for small molecule antagonists of estrogen receptor alpha signaling (AID 588513; active means well fitted curve in the direction sought with a large enough effect in the signal ratio, with a control signal flat, not every such curve was filed as active; inconclusive means small, poorly fitted or top-dose-only effect, or effect the other way, or a change in a side signal; inactive means no such curve, though single readings can be large or run the other way; the % refers to the signal ratio; further: potency means the concentration at half of the fitted maximal effect). The method, boiled down:
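ER-alpha-UAS-bla GripTite HEK 293 cells in medium with 2% charcoal/dextran-treated FBS were preincubated 4 h at 37 C, dosed with compound (1:2 titration), stimulated with 0.5nM 17-beta-estradiol for 18 h, then read by CCF4 beta-lactamase fluorescence.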

For test [2] the target is unchanged. The test can be described thus: qHTS assay for small molecule agonists of estrogen receptor alpha signaling (AID 588514).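 Further: 0% = vehicle only and 100% = reference agonist; nearly all actives have a fitted effect of over 70% in size.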 The method, boiled down:
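Cells were plated at 5000/well, incubated 4 hrs at 37 C, dosed with compound titration series, incubated 18 hrs at 37 C, loaded with CCF4 dye for 2 hrs at RT, then fluorescence was read.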
(Quantitative high-throughput screening tests each substance at several concentrations.)

For test [3], the target named is Glucocorticoid receptor (Homo sapiens) (UniProt P04150). The test is described as follows: qHTS assay for small molecule antagonists of glucocorticoid receptor signaling (AID 588533; active means well fitted inhibition curve with a large enough effect in the signal ratio, with a control signal flat, not every such curve was filed as active; inconclusive means small, poorly fitted or top-dose-only effect, or effect the other way, or a change in a side signal; the % refers to the signal ratio;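 further: cells stimulated with 2 nM dexamethasone as agonist; on the % scale 0 is the no-effect control and ±100 the full control effect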). In short, it runs like this:
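Antagonist-mode qHTS: compound titrations added to GRE-bla HeLa cells, then dexamethasone 2 nM final; 18 h, 37 C. CCF4 FRET fluorescence normalized to dexamethasone and DMSO; IC50 from Hill fit.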

Test [4] concerns the target Peroxisome proliferator-activated receptor delta (Homo sapiens) (UniProt Q03181). The test can be described thus: qHTS assay for small molecule agonists of peroxisome proliferator-activated receptor delta signaling (AID 588534).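 Further: 0% = DMSO basal wells and 100% = positive control agonist at 10 µM.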 In short, it runs like this:
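Fluorescence from CCF4 substrate cleavage by beta-lactamase reporter, read 2 hrs at RT, measured agonist activity. Compounds were tested with 18 hrs exposure at 37 C. Concentration-response data fitted to Hill equation.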

Test [5] concerns the target Peroxisome proliferator-activated receptor gamma (Homo sapiens) (UniProt P37231). The test can be described thus: qHTS assay for small molecule agonists of peroxisome proliferator-activated receptor gamma signaling (AID 588536; active means well fitted curve in the direction sought with a large enough effect in the signal ratio, with a control signal flat, not every such curve was filed as active; inconclusive means small, poorly fitted or top-dose-only effect, or effect the other way, or a change in a side signal; inactive means no such curve, though single readings can be large or run the other way; the % refers to the signal ratio;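 further: 0% = DMSO basal wells and 100% = rosiglitazone at 2 µM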). In short, it runs like this:
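Ratiometric blue/green fluorescence (405 nm excitation; 460 and 530 nm emission) from CCF4-loaded HEK293 reporter cells serves as signal. Exposure to test compounds lasts 16 h at 37 C in medium containing 1% charcoal/dextran-treated serum.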

Test [6] has the same target. The test can be described thus: qHTS assay for small molecule antagonists of peroxisome proliferator-activated receptor gamma signaling (AID 588537; active means well fitted inhibition curve with a large enough effect in the signal ratio, with a control signal flat, not every such curve was filed as active; inconclusive means small, poorly fitted or top-dose-only effect, or effect the other way, or a change in a side signal; the % refers to the signal ratio;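 further: reporter cells co-stimulated with 50 nM rosiglitazone agonist during compound treatment; % of control where 0% means no effect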). In short, it runs like this: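 We seeded GeneBLAzer HEK293 reporter cells at 3000 per well, allowed 6-6.5 h attachment at 37 C, then co-treated with test compound titrations and 50 nM rosiglitazone overnight (16 h). Inhibition was quantified from 460/530 nm emission ratios.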

The target in test [7] is Vitamin D3 receptor (Homo sapiens) (UniProt P11473). The test is described as follows: qHTS assay for small molecule antagonists of vitamin D receptor signaling (AID 588541).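 Further: receptor activated by calcitriol during compound treatment; series mostly up to about 77 µM; on the % scale 0 is the no-effect control and ±100 the full control effect.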 In short, it runs like this:
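VDR-UAS-bla HEK293T cells (2000/well, 2% charcoal-stripped FBS) were treated with titrated compounds plus 1-alpha,25-dihydroxyvitamin D3 (50 nM or 3 nM final) for 16 h at 37 C. CCF4 beta-lactamase fluorescence was read; Hill fits gave IC50.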

Test [8] can be described thus: qHTS assay for small molecule agonists of retinoid X receptor alpha signaling (AID 588544).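 On activation: 0% = DMSO basal wells and 100% = reference agonist.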 As to conditions: HEK293T RXRa-UAS-bla, beta-lactamase reporter, 18 h; 530 nm emission.
The target of test [9] is Retinoic acid receptor RXR-alpha (Homo sapiens) (UniProt P19793). The test is described as above.
Retinoic acid receptor RXR-alpha (Homo sapiens), sequence (P19793 whole entry, looked up): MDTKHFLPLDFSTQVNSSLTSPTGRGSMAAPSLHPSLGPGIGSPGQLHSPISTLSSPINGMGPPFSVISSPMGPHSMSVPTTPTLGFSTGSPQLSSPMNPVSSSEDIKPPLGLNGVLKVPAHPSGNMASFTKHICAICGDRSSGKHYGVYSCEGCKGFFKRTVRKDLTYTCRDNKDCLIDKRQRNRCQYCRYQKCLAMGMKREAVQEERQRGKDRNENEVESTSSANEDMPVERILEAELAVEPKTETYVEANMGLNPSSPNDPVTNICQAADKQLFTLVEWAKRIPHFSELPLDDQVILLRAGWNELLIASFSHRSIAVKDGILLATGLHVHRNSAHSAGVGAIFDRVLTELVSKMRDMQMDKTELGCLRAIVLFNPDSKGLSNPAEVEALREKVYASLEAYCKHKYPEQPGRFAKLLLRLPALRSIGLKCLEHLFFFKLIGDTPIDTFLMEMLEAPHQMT
The target of test [10] is Thyroid hormone receptor beta (Homo sapiens) (UniProt P10828). The test is described as follows: qHTS assay for small molecule agonists of thyroid hormone receptor beta signaling (AID 588545).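 Further: 0% = DMSO only and 100% = 10 nM T3.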 The method, boiled down: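 TR-UAS-bla GripTite HEK 293 cells (2500/well, medium with 2% charcoal/dextran FBS) were treated in agonist mode for 18 h at 37 C, titrated. Beta-lactamase was read by CCF4 ratio after 2 h; normalized to 10 nM T3 (100%) and DMSO, Hill-fitted for EC50 and efficacy.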
Thyroid hormone receptor beta (Homo sapiens), sequence (P10828 whole entry, looked up): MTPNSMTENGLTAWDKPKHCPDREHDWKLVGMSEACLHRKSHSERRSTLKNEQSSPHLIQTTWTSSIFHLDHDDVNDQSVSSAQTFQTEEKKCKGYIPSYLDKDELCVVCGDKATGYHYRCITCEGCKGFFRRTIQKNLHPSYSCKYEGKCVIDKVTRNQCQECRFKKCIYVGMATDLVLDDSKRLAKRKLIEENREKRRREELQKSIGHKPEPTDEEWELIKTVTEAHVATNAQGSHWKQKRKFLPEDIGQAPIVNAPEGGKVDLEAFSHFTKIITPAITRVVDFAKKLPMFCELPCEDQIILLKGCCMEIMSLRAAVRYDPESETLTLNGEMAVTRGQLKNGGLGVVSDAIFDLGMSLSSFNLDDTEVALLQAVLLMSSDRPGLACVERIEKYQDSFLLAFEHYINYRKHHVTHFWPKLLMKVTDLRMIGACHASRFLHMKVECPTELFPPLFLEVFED

For test [11] the target is unchanged. The test is described as follows: qHTS assay for small molecule antagonists of thyroid hormone receptor beta signaling (AID 588547; active means well fitted inhibition curve with a large enough effect in the signal ratio, with a control signal flat, not every such curve was filed as active; inconclusive means small, poorly fitted or top-dose-only effect, or effect the other way, or a change in a side signal; the % refers to the signal ratio;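 further: cells stimulated with 0.4 nM T3 agonist during compound exposure; series mostly up to about 77 µM; on the % scale 0 is the no-effect control and ±100 the full control effect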). To be noted: TR-UAS-bla HEK293, beta-lactamase ratio, antagonist mode, 18 h. The method, boiled down: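 TR-UAS-bla GripTite HEK293 cells in 2% charcoal/dextran FBS medium were preincubated 4 h at 37 C, given compound (0.59 nM to 92 uM) plus 0.4 nM T3 (final) for 18 h, then CCF4 for 2 h at RT; Hill fit gave IC50.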

Test [12] in a line: qHTS assay for environmental chemicals that activate the Aryl hydrocarbon Receptor (AhR) signaling pathway (AID 651777; active means well fitted curve in the direction sought with a large enough effect; inconclusive means small, poorly fitted or top-dose-only effect, or another doubt; inactive means no such curve, though single readings can be large; an effect the other way counts as inactive or inconclusive; further: % of control where 0% means no effect; nearly all actives have a fitted effect of over 15% in size). As to conditions: 1A2-DRE human hepatoma cells, luciferase, 24 h; activation: stronger effect = higher value. In short, it runs like this: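 Luminescence (One-Glo, 30 min, room temperature) reports AhR-driven luciferase in stably transfected human hepatoma cells bearing DRE and CYP1A2 promoter. Cells (1,200/well) were treated with compound for 24 hr at 37 C in qHTS format.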

The target of test [13] is Peroxisome proliferator-activated receptor alpha (Homo sapiens) (UniProt Q07869). The test is described as follows: qHTS assay for small molecule agonists of the peroxisome proliferator-activated receptor alpha (PPARalpha) signaling pathway (AID 651778; active means well fitted curve in the direction sought with a large enough effect; inconclusive means small, poorly fitted or top-dose-only effect, or another doubt; inactive means no such curve, though single readings can be large; an effect the other way counts as inactive or inconclusive; further: % of control where 0% means no effect). To be noted: PathHunter PPARalpha complementation, chemiluminescence, 6 h; max response: stronger effect = higher value. In short, it runs like this: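 Cells plated at 2,000/well and held overnight at 37 C, 5% CO2, then compound added by pin tool for 6 hr; after PathHunter detection reagent and 60 min at room temperature, chemiluminescence from enzyme complementation was read.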
Peroxisome proliferator-activated receptor alpha (Homo sapiens), sequence (Q07869 whole entry, looked up): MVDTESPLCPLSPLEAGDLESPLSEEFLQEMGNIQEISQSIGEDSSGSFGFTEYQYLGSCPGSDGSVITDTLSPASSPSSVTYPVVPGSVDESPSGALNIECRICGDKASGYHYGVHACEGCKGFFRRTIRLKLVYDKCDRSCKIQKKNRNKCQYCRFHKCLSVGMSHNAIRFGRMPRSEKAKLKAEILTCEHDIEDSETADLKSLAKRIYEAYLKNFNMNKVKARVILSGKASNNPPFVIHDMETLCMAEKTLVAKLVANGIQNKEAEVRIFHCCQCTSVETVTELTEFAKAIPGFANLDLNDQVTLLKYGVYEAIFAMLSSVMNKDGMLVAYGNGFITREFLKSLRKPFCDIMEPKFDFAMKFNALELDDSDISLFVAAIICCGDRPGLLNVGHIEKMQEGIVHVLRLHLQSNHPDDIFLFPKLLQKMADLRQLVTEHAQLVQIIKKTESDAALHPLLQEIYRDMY

Test [14] in a line: qHTS assay for small molecule agonists of the antioxidant response element (ARE) signaling pathway measured by Nrf2-dependant transcriptional activity (AID 720636; active means well fitted curve in the direction sought with a large enough effect in the repeat runs; inconclusive means weak or mixed curves; inactive means no such curve, though single readings can be large; an effect the other way counts as inactive or inconclusive; further: % of control where 0% means no effect). In short, it runs like this: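 Nrf2-dependent transcription read as ONE-Glo luciferase signal from ARE-luc HepG2 reporter cells after 16 hr compound treatment at 37 C, 5% CO2, in assay medium with 1% dialyzed FBS.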

Test [15] is described as follows: qHTS assay for small molecule agonists of the antioxidant response element (ARE) signaling pathway measured by Nrf2-dependant transcriptional activity - cell viability counter screen (AID 720653; active means well fitted curve in the direction sought with a large enough effect in the repeat runs; inconclusive means weak or mixed curves; inactive means no such curve, though single readings can be large; an effect the other way counts as inactive or inconclusive; further: on the % scale 0 is the no-effect control and ±100 the full control effect). To be noted: ARE-bla HepG2 viability, CellTiter-Glo ATP luminescence, 16 h; max response: stronger effect = lower value. In short, it runs like this:
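ARE-bla HepG2 cells (2,000/well) rested 5 hrs at 37C/5% CO2, then exposed to compounds in DMSO for 16 hrs. Viability was read in the same wells as intracellular ATP by luminescence, 30 min at room temperature after reagent addition.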

Test [16] is described as follows: qHTS assay for cell viability of HEK293 cells (AID 743288; active means well fitted curve in the direction sought with a large enough effect; inconclusive means small, poorly fitted or top-dose-only effect, or another doubt; inactive means no such curve, though single readings can be large; an effect the other way counts as inactive or inconclusive; further: on the % scale 0 is the no-effect control and ±100 the full control effect; nearly all actives have a fitted effect of over 50% in size). As to conditions: ATP luminescence (CellTiter-Glo), 18 h; max response: stronger effect = lower value. The method, boiled down: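 Parental HEK293 cells were seeded at 2,000 cells/well, rested at least 5 h at 37 C, then exposed to compounds in DMSO for 18 h at 37 C. Viability was read as ATP-dependent luciferase luminescence after 30 min at room temperature.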

The nature of test [17]: qHTS assay for cell viability of the p53RE-bla HCT-116 cell line (AID 743292; active means well fitted curve in the direction sought with a large enough effect; inconclusive means small, poorly fitted or top-dose-only effect, or another doubt; inactive means no such curve, though single readings can be large; an effect the other way counts as inactive or inconclusive; further: on the % scale 0 is the no-effect control and ±100 the full control effect; nearly all actives have a fitted effect of over 55% in size). The method, boiled down:
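ATP-based luminescent viability (CellTiter-Glo, 30 min RT) after 16 h compound treatment at 37 C of p53RE-bla HCT-116 cells, seeded at 4,000 cells/well and rested 5 h before dosing.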

Test [18] can be described thus: qHTS assay for small molecule activators of the p53 signaling pathway (AID 651743; active means well fitted activation curve with a large enough effect in the signal ratio, not every such curve was filed as active; inconclusive means small, poorly fitted or top-dose-only effect, or a change in a side signal; the % refers to the signal ratio; further: series mostly up to about 92 µM; % of control where 0% means no effect). As to conditions: HCT-116 p53RE-bla, beta-lactamase FRET ratio, 16 h; activation: stronger effect = higher value. In short, it runs like this:
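Cell-based beta-lactamase reporter (p53 response elements, HCT-116 background). After a 5-hour preincubation, cells received compound for 16 hours at 37 C; substrate development ran 2 hours at room temperature.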

A short description of test [19]: qHTS assay for small molecule antagonists of retinoid X receptor alpha signaling (AID 588546; active means well fitted inhibition curve with a large enough effect in the signal ratio, with a control signal flat, not every such curve was filed as active; inconclusive means small, poorly fitted or top-dose-only effect, or effect the other way, or a change in a side signal; inactive means no such curve, though single readings can be large or run the other way; the % refers to the signal ratio). As to conditions: HEK293T RXRa-UAS-bla, beta-lactamase ratio, antagonist mode; measured here: W530 green channel, cytotoxicity proxy. In short, it runs like this:
(§1)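 Beta-lactamase reporter inhibition, read as CCF4 fluorescence ratio (ex 405, em 460/530 nm) after 2 h at RT. HEK293T UAS-bla cells, 2500/well, were stimulated with 9-cis-RA at 500 or 100 nM final alongside test compound for 18 h at 37 C.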

Test [20] concerns the target Retinoic acid receptor RXR-alpha (Homo sapiens) (UniProt P19793). The test is described as above. To be noted: HEK293T RXRa-UAS-bla, beta-lactamase ratio, antagonist mode. The method, boiled down:
as §1

Estrogen receptor (Homo sapiens), sequence (P03372 whole entry, looked up): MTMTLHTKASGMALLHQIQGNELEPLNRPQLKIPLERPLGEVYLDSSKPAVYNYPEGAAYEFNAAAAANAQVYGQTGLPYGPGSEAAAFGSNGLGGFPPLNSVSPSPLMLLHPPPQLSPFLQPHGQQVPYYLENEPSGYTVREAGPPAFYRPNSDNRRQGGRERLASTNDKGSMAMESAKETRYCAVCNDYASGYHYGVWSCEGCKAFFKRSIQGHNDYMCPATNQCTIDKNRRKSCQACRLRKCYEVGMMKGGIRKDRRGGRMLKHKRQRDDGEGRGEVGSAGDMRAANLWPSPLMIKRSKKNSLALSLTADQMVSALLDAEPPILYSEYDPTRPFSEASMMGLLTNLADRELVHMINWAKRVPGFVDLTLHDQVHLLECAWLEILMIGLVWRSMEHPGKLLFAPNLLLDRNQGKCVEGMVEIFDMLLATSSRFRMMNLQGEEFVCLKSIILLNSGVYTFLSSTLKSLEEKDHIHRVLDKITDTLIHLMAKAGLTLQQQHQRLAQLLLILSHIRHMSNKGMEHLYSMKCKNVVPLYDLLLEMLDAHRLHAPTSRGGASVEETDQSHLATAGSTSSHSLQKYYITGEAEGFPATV
Glucocorticoid receptor (Homo sapiens), sequence (P04150 whole entry, looked up): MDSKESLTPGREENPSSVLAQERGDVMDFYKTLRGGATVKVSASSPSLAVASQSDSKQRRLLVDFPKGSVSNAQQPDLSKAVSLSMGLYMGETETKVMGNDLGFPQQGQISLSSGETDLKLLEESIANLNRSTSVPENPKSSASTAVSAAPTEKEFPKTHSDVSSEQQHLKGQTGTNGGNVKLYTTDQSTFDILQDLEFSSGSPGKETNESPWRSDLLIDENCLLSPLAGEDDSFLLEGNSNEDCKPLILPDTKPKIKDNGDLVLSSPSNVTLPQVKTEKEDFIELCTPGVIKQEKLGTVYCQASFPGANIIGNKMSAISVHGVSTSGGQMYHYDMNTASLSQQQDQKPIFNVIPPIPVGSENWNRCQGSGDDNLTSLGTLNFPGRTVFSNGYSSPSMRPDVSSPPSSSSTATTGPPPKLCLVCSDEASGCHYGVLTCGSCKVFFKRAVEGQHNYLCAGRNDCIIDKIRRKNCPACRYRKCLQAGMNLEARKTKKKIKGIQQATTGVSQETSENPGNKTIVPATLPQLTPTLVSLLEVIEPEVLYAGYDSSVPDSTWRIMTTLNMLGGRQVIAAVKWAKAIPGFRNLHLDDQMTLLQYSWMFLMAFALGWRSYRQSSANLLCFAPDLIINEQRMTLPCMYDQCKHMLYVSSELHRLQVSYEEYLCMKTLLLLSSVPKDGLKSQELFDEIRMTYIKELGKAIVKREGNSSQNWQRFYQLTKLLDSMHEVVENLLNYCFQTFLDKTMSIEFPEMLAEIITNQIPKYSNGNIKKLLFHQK
Peroxisome proliferator-activated receptor gamma (Homo sapiens), sequence (P37231 whole entry, looked up): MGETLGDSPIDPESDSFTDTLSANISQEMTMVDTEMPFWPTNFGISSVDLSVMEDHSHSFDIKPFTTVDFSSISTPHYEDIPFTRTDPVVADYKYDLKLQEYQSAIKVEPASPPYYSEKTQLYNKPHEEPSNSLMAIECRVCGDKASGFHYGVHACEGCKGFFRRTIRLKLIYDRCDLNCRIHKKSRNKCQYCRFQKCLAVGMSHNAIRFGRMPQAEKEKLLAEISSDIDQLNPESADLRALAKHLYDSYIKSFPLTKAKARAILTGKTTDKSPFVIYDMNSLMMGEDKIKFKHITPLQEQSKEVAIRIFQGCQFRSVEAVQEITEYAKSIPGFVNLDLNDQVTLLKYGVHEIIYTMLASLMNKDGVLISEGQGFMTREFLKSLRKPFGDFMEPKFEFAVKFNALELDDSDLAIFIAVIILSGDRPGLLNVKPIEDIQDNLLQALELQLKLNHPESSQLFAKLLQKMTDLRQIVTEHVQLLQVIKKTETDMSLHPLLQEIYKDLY
Vitamin D3 receptor (Homo sapiens), sequence (P11473 whole entry, looked up): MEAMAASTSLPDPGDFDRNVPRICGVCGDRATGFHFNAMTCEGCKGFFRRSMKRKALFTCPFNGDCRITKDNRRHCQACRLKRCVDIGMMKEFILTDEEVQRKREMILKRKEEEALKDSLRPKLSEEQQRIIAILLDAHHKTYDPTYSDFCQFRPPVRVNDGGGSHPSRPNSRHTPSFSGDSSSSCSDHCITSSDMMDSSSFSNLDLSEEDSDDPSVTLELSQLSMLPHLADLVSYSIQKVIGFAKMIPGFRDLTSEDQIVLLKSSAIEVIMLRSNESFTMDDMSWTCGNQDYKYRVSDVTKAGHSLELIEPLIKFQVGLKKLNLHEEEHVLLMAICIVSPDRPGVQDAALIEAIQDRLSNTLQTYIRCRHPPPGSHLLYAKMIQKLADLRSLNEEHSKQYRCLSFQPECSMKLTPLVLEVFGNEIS
Peroxisome proliferator-activated receptor delta (Homo sapiens), sequence (Q03181 whole entry, looked up): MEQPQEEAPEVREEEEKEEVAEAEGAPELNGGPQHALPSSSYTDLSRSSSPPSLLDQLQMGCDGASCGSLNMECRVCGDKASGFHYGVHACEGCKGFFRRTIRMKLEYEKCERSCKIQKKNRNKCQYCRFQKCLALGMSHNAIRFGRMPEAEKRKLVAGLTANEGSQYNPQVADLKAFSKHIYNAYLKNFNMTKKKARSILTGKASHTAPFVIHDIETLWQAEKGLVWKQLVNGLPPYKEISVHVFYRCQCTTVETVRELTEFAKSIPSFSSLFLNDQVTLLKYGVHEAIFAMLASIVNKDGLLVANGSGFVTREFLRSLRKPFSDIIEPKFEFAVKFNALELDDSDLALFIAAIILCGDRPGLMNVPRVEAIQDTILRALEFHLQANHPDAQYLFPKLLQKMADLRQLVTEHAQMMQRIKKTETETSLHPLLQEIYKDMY

For `CCN(CC)c1nc(C)cc(OP(=S)(OC)OC)n1`, the Potency entry in test [1], in [2], in [3], in test [5], in test [6] and in [7] was “inactive” in each case. Besides, the Potency result in test [9], in [10], in [14] and in [17] was “inactive” throughout. For the same compound, the outcome in test [4] was inactive. The max response is 26.8% in [8], 3.1% (inactive) in test [13], -9.93% (inactive) in test [15] and -11.6% (inactive) in test [16]. Further, the activity change % (negative = inhibition) in test [11] is -11.6% (inactive). Besides, the activation in [12] was 1.48% (inactive).
For the compound `Cc1cc(C)nc(NC(=O)NS(=O)(=O)c2ccccc2C(=O)OC2COC2)n1`, the Potency result in [1], in test [5], in test [6], in test [7], in [9] and in test [10] was “inactive” throughout. Further, the Potency result in test [14] was “inactive”. Further, the outcome in test [4] was inactive. The max response was -3.21% in [8], -2.96% (inactive) in [13], 18% (inactive) in test [15] and 8.1% (inactive) in [16]. The activity change % (negative = inhibition) in test [11] is 4.53% (inactive). Besides, the figures for the activation in test [18] and in test [12] were 1.69% (inactive) and -0.244% (inactive), respectively.
On to `CCOP(=O)(OCC)SCSP(=S)(OCC)OCC`, for which the Potency result in [2], in test [3], in [5], in test [6], in test [10] and in test [14] was “inactive” in each case. The Potency result in [17] was “inactive”. Besides, in test [4], the compound was classed as inactive. The max response is -5.91% in test [19], -0.113% (inactive) in test [13], -1.01% (inactive) in test [15] and -5.51% (inactive) in [16]. For the same compound, the activity change % (negative = inhibition) in test [11] is -5.46% (inactive). Further, the activation is -1.69% (inactive) in [18] and 6.55% (inactive) in [12].
Take `O=S(=O)(O)C(F)(F)C(F)(F)C(F)(F)C(F)(F)C(F)(F)C(F)(F)F`: the Potency result in test [1], in test [3], in test [5], in test [6], in test [7] and in test [9] was “inactive” each time. Moreover, the Potency result in [10], in test [14] and in test [17] was “inactive” in each case. Also, the outcome in [4] was inactive. For the same compound, the max response in [8] is -12.5% and -11.4%; in test [19], 0.0729%; in test [20], -0.502% (inactive); in test [13], 12% (inactive) and 14.9% (inactive); in test [15], 4.85% (inactive) and -13.8% (inactive); in test [16], -20.2% (inactive) and -14.6% (inactive). The activity change % (negative = inhibition) in test [11] is 23.1% (inactive). Moreover, the activation in test [18] is -1.95% (inactive) and 1.08% (inactive); in [12] it was 2.71% (inactive) and 0.937% (inactive).
For the compound `CC1(C)Cc2cccc(O)c2O1`, the Potency entry in [1], in [2], in test [5], in test [6], in test [7] and in test [9] was “inactive” each time. Moreover, the Potency entry in [10] and in test [17] was “inactive” each time. Moreover, the max response in test [8] is -1.21%; in test [19] it was -5.33%; in test [20] it was -3.15% (inactive); in [13] it was -0.718% (inactive); in test [15], 7.61% (inactive); in test [16] it was 4.44% (inactive). Further, the activity change % (negative = inhibition) in test [11] is -2.82% (inactive). Also, in test [12], the activation is 0.293% (inactive).
In the case of `C=C1CC[C@H](O)C/C1=C/C=C1\CCC[C@]2(C)[C@@H]([C@H](C)CCCC(C)C)CC[C@@H]12`, in test [1], the Potency is 15.8 µM [inconclusive] (active).
